Compound activity as filed in PubChem.
IL-1B inflam inh: blocks inflammasome-driven IL-1 beta release; THP-1 LPS/ATP IL-1B secretion, AlphaLISA, 16 h; hits give low values; activity change, % at 57.5 µM; hit rate 4.7% among 360,000; AID 743279; in the data active means activity change below about -50%; inconclusive means mostly about -30% to -49%
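Secreted IL-1B measured by AlphaLISA bead assay after 16 h compound exposure of THP-1 cells; compounds (final up to 57.5 uM) added 1 h before LPS (250 ng/mL) and ATP (1.25 mM) stimulation; lower signal means less secretion.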
HT1080NT lethal: kills 2HG-producing HT-1080-NT fibrosarcoma cells | HT-1080-NT fibrosarcoma viability, CellTiter-Glo ATP luminescence, 48 h | Potency, µM (highest dose often 46.1 µM), inactives show at the top dose activity, negative = less viability, actives largely listed as cytotoxic | hit rate 1.6% among 360,000 | AID 686970;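 further: NT is the 2HG producing partner of a matched IDH1 knockdown line; potency means the concentration at half of the fitted maximal effect; 0% = DMSO-treated cells and -100% = media-only wells without cells; nearly all actives have a fitted effect of over 55% in size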
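HT-1080-NT fibrosarcoma cells (2HG-overproducing), 750 cells/well in RPMI with 5% FBS, dosed after 2 h and incubated 48 h at 37C. CellTiter-Glo luminescence normalized to DMSO and no-cell wells; concentration-response curves fitted and classed.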
uPA generation: blocks generation of uPA at the cell surface. cell surface uPA generation assay, qHTS. Potency, µM (top dose mostly 38.3 µM), for the others: at the highest dose activity change, negative = inhibition, most hits filed as inhibitors. hit rate 0.31% among 330,000; active means well fitted inhibition curve with a large enough effect; inconclusive means small, poorly fitted or top-dose-only effect; inactive means no such curve, though single readings can be large or run the other way; tested in mouse RAW 264.7 cells; further: potency means the concentration at half of the fitted maximal effect; nearly all actives have a fitted effect of over 55% in size
DT40 TDP1 CPT: DT40-hTDP1 cell growth loss with CPT | chicken DT40 Tdp1-/-;hTDP1 cells + 20 nM CPT, ATP luminescence, 48 h | Potency, µM (top dose mostly 46.2 µM), without a hit: top-dose activity change, negative = growth inhibition, most hits filed as inhibitors | hit rate 12% among 420,000 | AID 686979; further: potency means the concentration at half of the fitted maximal effect; nearly all actives have a fitted effect of over 55% in size
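Cell growth measured by CellTiter-Glo luminescence after a minimum 48 h, 37 C compound exposure with 20 nM CPT in Tdp1-knockout DT40 cells stably expressing hTDP1, seeded 400/well; qHTS titration format.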
TDP1 cell noCPT: qHTS for Inhibitors of human tyrosyl-DNA phosphodiesterase 1 (TDP1): qHTS in cells in absence of CPT. AID 686978, 2013. DT40 Tdp1-/- hTDP1 cells, no CPT, ATP luminescence, 48 h. Potency, µM (doses to about 46.2 µM), without a hit: top-dose activity change, negative = growth inhibition, usual class: inhibitors. hit rate 15% among 420,000; further: potency means the concentration at half of the fitted maximal effect; nearly all actives have a fitted effect of over 55% in size
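Readout: luminescence from CellTiter-Glo after 30 min in the dark at RT. Cells: DT40 Tdp1-/- with stable hTDP1, 400/well. Exposure: compounds alone, ≥48 hr, 37 °C.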
HT1080 IDH1KD tx: toxicity to HT-1080 IDH1 knockdown cells (counter line). HT-1080 IDH1 knockdown viability, ATP luminescence, 48 h. Potency, µM (titrated, usually from 46.1 µM), for inactives: top-dose activity, negative = toxicity, usual class: cytotoxic. hit rate 2% among 360,000;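 further: potency means the concentration at half of the fitted maximal effect; 0% = DMSO wells and -100% = cell-free medium wells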
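Using the IDH1-knockdown HT-1080 line run in the same batch and compound series as the NT line, viability after 48 h at 37 °C was determined by CellTiter-Glo luminescence and expressed as % activity.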
An asterisk follows results filed as active. Rows were chosen to be rich in hits. Some 19% of all compounds tested hit in one or more screens of this group. Unless noted, the call rests on the fitted dose curve; in most records, active means well fitted curve in the direction sought with a large enough effect; inconclusive means small, poorly fitted or top-dose-only effect, or another doubt; inactive means no such curve, though single readings can be large; an effect the other way counts as inactive or inconclusive. Unless noted, on the % scale 0 is the no-effect control and ±100 the full control effect.

Results for CN(C(=O)CSCC(=O)O)C1CCCCC1 ?
IL-1B inflam inh: -25.6; HT1080NT lethal: 14.9%; uPA generation: 1.4%; DT40 TDP1 CPT: -13.6%; TDP1 cell noCPT: -2.7%; HT1080 IDH1KD tx: 20.1%

What do the screens show for `O=C(NCc1ccccc1)c1cc(C2CCCN(C(=O)C3CC3)C2)on1` (configuration not stated)?
IL-1B inflam inh: 2.4; HT1080NT lethal: 19.7%; DT40 TDP1 CPT: -0.3%; TDP1 cell noCPT: -9.9%; HT1080 IDH1KD tx: 3.8%

How did COc1c(C(=O)NNC(=O)c2ccccc2Cl)csc1Br do in these assays?
IL-1B inflam inh: -15.8; HT1080NT lethal: 3.6%; uPA generation: -12.8%; DT40 TDP1 CPT: 1.1%; TDP1 cell noCPT: -11.0%; HT1080 IDH1KD tx: -0.6%

What do the screens show for `O=Cc1cccc(Oc2ccc([N+](=O)[O-])cc2[N+](=O)[O-])c1`?
IL-1B inflam inh: 62.3; HT1080NT lethal: inconclusive; uPA generation: inconclusive; DT40 TDP1 CPT: inconclusive; TDP1 cell noCPT: 7.31µM*; HT1080 IDH1KD tx: inconclusive

What do the screens show for `Cc1cc([N+](=O)[O-])nn1CC(=O)NCc1ccc(Cl)cc1`?
IL-1B inflam inh: 20.4; HT1080NT lethal: -2.8%; uPA generation: 14.4%; DT40 TDP1 CPT: -15.2%; TDP1 cell noCPT: -21.2%; HT1080 IDH1KD tx: -1.4%

What do the screens show for `C[C@@H]1C(c2cccc(Cl)c2)=NN(c2ccccc2)[C@H]1C(=O)N1CCOC1=O`?
IL-1B inflam inh: -77.7*; HT1080NT lethal: -8.8%; uPA generation: -10.2%; DT40 TDP1 CPT: inconclusive; TDP1 cell noCPT: inconclusive; HT1080 IDH1KD tx: -12.9%

Results for CCOCCCNC(=O)c1cc2c(=O)n3cccc(C)c3nc2n1C ?
IL-1B inflam inh: 11.2; HT1080NT lethal: inconclusive; uPA generation: inconclusive; DT40 TDP1 CPT: 0.581µM*; TDP1 cell noCPT: 0.82µM*; HT1080 IDH1KD tx: inconclusive

Results for COc1ccccc1CNC(=O)c1ccc2c(c1)nnn2C1CCCC1 ?
DT40 TDP1 CPT: 18.4µM*; TDP1 cell noCPT: 16.4µM*

How did CCN(CC)S(=O)(=O)c1cccc(NC(=O)c2ccccc2Br)c1 do in these assays?
IL-1B inflam inh: -4.9; HT1080NT lethal: -0.3%; uPA generation: 2.7%; DT40 TDP1 CPT: -24.4%; TDP1 cell noCPT: inconclusive; HT1080 IDH1KD tx: 0.0%

How did O=C(O)c1ccc(/C=N/N2CCN(C3c4ccccc4-c4ccccc43)CC2)cc1 do in these assays?
IL-1B inflam inh: -14.7; HT1080NT lethal: 4.9%; uPA generation: 0.2%; DT40 TDP1 CPT: -15.3%; TDP1 cell noCPT: 4.0%; HT1080 IDH1KD tx: 2.3%

What do the screens show for `COc1cccc(CNC(=O)c2cc3n(n2)CCCN(Cc2ccc(C)cc2)C3=O)c1OC`?
DT40 TDP1 CPT: 23.1µM*; TDP1 cell noCPT: 16.4µM*

What do the screens show for `Cc1cccn2c(=O)c(C=O)c(Cl)nc12`?
IL-1B inflam inh: -96.2*; HT1080NT lethal: inconclusive; uPA generation: -11.2%; DT40 TDP1 CPT: 2.59µM*; TDP1 cell noCPT: 2.31µM*; HT1080 IDH1KD tx: inconclusive

What do the screens show for `Cc1ccc(C)c(NC(=S)Nc2cccnc2)c1`?
IL-1B inflam inh: -10.8; HT1080NT lethal: 11.1%; uPA generation: 2.6%; DT40 TDP1 CPT: 33.0%; TDP1 cell noCPT: 4.8%; HT1080 IDH1KD tx: 9.6%

How did COc1ccc(-n2nc3c(N4CCCC(C(=O)NCCc5ccc(C)cc5)C4)nnc(C)c3c2C)cc1 (configuration not stated) do in these assays?
DT40 TDP1 CPT: 3.26µM*; TDP1 cell noCPT: 3.66µM*

How did O=C(CSc1nnc(-c2ccccc2)n1-c1ccccc1)c1cccs1 do in these assays?
IL-1B inflam inh: -23.4; HT1080NT lethal: -1.6%; uPA generation: -2.4%; DT40 TDP1 CPT: inconclusive; TDP1 cell noCPT: 11.6µM*; HT1080 IDH1KD tx: -2.0%

What do the screens show for `Cc1cc(N=Nc2ccc(C)c(N=Nc3cc(C)c(N)cc3N)c2)c(N)cc1N`?
IL-1B inflam inh: -16.9; HT1080NT lethal: -17.5%; uPA generation: inconclusive; DT40 TDP1 CPT: inconclusive; TDP1 cell noCPT: 11.6µM*; HT1080 IDH1KD tx: -16.3%

How did O=C(c1ccc(=O)n(Cc2ccccc2)n1)N1CCN(C/C=C/c2ccccc2)CC1 do in these assays?
IL-1B inflam inh: 19.4; HT1080NT lethal: -3.1%; uPA generation: 0.0%; DT40 TDP1 CPT: 18.4µM*; TDP1 cell noCPT: inconclusive; HT1080 IDH1KD tx: -15.3%

How did Fc1ccccc1CNCCCSc1nnnn1-c1ccccc1 do in these assays?
DT40 TDP1 CPT: 16.4µM*; TDP1 cell noCPT: inconclusive

Results for Cc1ccc(C(=O)N/C(=C\c2ccc(-c3ccc(Br)cc3)o2)C(=O)NCCCN(C)C)cc1 ?
IL-1B inflam inh: -77.2*; HT1080NT lethal: inconclusive; uPA generation: inconclusive; DT40 TDP1 CPT: 4.61µM*; TDP1 cell noCPT: 3.26µM*; HT1080 IDH1KD tx: 23.1µM*

How did Cc1cccc(CSc2nc3c(c(=O)[nH]2)C(c2cccc(O)c2)CC(=O)N3)c1 (configuration not stated) do in these assays?
DT40 TDP1 CPT: inconclusive; TDP1 cell noCPT: -52.3%

How did Cn1cc(-c2nc3cnc(OCc4ccccc4)nc3n(CCC#N)c2=O)c2ccccc21 do in these assays?
DT40 TDP1 CPT: 10.2%; TDP1 cell noCPT: 17.1%

How did O=C(Nc1ccc2oc(-c3ccccc3F)nc2c1)c1ccccc1Cl do in these assays?
DT40 TDP1 CPT: inconclusive; TDP1 cell noCPT: 13µM*

Results for C(=C\c1ccccc1)/CN1CCN(C(c2ccccc2)c2nnnn2C2CCCCC2)CC1 (configuration not stated) ?
IL-1B inflam inh: -28.8; HT1080NT lethal: 20.8%; DT40 TDP1 CPT: inconclusive; TDP1 cell noCPT: 13µM*; HT1080 IDH1KD tx: 7.3%

Results for C[C@@H]1CN([C@@H](C)CO)C(=O)c2cc(NS(C)(=O)=O)ccc2O[C@@H]1CN(C)Cc1ccc(C(F)(F)F)cc1 ?
IL-1B inflam inh: 3.8; HT1080NT lethal: 13.0%; uPA generation: 4.0%; DT40 TDP1 CPT: inconclusive; TDP1 cell noCPT: -28.8%; HT1080 IDH1KD tx: 5.2%

What do the screens show for `CCn1c(O)c(C2=c3ccccc3=NC2=O)c2cc(Br)ccc21`?
IL-1B inflam inh: -64.2*; HT1080NT lethal: 8.7%; uPA generation: -14.9%; DT40 TDP1 CPT: 6.51µM*; TDP1 cell noCPT: 11.6µM*; HT1080 IDH1KD tx: 8.8%

Results for CCCCn1c(SCc2nnc(-c3ccccc3)o2)nc2c1c(=O)n(C)c(=O)n2C ?
IL-1B inflam inh: -13.3; HT1080NT lethal: 10.8%; uPA generation: -10.0%; DT40 TDP1 CPT: 14.6µM*; TDP1 cell noCPT: 10.3µM*; HT1080 IDH1KD tx: 9.9%

What do the screens show for `O=C(NC(Cc1ccccc1)C(=O)O)/C(=C\c1ccccc1)NC(=O)c1ccc(Br)o1` (configuration not stated)?
IL-1B inflam inh: 18.0; HT1080NT lethal: 7.1%; uPA generation: -1.7%; DT40 TDP1 CPT: -0.1%; TDP1 cell noCPT: 2.7%; HT1080 IDH1KD tx: -3.7%
